Measured values taken from publication PMC4336329 (PLoS ONE, 2015).
The whole screen tested about 310,000 compounds, of which about 14,000 (4.5%) showed an effect of 50% or more. Effects have a minus sign here. The full list was thinned out, with strong results kept by preference.

Molecular target: human ether-à-go-go-related gene (hERG) potassium channel (human, UniProt Q12809)
Experiment: primary screen, population patch clamp on CHO cells stably expressing hERG; higher = less effect of the substance
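Also: peak tail current of the secondary pulse compared with the same well before compound.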

Sequence of human ether-à-go-go-related gene (hERG) potassium channel (Q12809 whole entry, looked up): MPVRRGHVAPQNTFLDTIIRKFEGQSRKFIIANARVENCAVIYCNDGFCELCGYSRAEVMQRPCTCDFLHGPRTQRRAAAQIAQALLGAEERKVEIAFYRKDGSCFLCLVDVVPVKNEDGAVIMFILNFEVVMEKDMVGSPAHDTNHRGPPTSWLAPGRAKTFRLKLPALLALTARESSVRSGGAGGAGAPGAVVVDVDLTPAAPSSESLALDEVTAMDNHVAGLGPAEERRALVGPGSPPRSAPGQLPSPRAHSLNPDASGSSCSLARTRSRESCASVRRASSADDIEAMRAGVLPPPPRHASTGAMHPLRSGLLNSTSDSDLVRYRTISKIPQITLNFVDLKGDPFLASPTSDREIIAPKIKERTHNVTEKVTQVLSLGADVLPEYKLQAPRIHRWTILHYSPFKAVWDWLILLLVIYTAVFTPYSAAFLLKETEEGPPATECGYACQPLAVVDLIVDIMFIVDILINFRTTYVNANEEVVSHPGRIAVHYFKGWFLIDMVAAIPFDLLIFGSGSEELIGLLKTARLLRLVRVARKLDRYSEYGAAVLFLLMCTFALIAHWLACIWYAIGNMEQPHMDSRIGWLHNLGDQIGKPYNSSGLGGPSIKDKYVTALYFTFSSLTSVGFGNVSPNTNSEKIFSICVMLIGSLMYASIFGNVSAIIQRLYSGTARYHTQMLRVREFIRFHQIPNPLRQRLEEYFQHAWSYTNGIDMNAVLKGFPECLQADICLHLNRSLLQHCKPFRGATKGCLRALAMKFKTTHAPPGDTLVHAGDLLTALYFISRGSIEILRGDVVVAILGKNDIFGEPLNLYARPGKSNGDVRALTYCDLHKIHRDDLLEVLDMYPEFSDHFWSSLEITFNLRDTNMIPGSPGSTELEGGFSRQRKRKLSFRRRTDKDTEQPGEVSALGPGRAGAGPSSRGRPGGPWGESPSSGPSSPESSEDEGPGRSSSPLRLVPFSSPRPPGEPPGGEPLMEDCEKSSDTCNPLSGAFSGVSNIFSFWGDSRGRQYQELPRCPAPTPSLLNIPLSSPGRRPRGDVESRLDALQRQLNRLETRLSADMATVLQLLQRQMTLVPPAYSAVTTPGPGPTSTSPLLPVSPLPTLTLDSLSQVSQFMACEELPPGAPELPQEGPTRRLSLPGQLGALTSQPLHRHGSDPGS

Point of comparison: `Cc1cccc(NC(=O)c2cc(S(=O)(=O)NCc3ccco3)ccc2F)c1C`, “hERG current change (%, negative = inhibition) at 10uM” value 4.11%. Against it:
- Cc1cc(=O)n2nc(N3CCCC(C(=O)N4CCOCC4)C3)sc2n1 (centres unmarked) — lower, 3.1%
- COc1ccc(/C=C/c2c([N+](=O)[O-])c(=O)n(C)c(=O)n2C)c(OC)c1OC — higher, 13%
- O=C(N/N=C/c1cccc2ccccc12)c1cccs1 — higher, 20.7%
- COc1ccccc1N(CC(=O)NCC1CCCO1)C(=O)CNS(=O)(=O)c1ccccc1 (centres unmarked) — lower, -0.369%
- Cc1cc(=O)oc(C)c1C(=O)Nc1ccc2nsnc2c1 — higher, 9.45%
- CCOC(=O)c1ccc2c(c1)nc(SC(C)C(=O)NCC1CCCO1)n2CC (centres unmarked) — lower, -18.9%
- CCOC(=O)c1ccc(NC(=O)CNC(=O)c2ccco2)cc1 — higher, 13.8%
- O=C(NC(=S)Nc1ccccn1)c1ccc([N+](=O)[O-])cc1 — lower, -11.9%
- O=C(CC12CC3CC(CC(C3)C1)C2)NC1CC1 — higher, 23.2%
- CCOc1ccc(S(=O)(=O)N2CCN(C(=S)NCc3ccccc3)CC2)cc1 — lower, -18.2%
- Nc1cccc(C(=O)Nc2cccc3ncccc23)c1 — higher, 23.8%
- Cc1cccc(N2CCN(C(=O)c3ccc4c(c3)CCN4S(C)(=O)=O)CC2)c1C — lower, -14.8%
- Cc1nc(SCC(=O)N2CCN(C(=O)c3ccco3)CC2)c2c(C)c(C)sc2n1 — lower, -66.8%
- Cc1nc(SCC(=O)N2CCCCC2)c2c(C)c(C)sc2n1 — lower, -11.7%
- Cc1nc(SCC(=O)N2CCOCC2)c2c(C)c(C)sc2n1 — lower, 1.76%
- CCCN1Cc2cccc(C(=O)NCc3ccccc3)c2C1=O — lower, -34.9%
- O=C(Nc1cccc(-c2nnc(-c3ccccc3)o2)c1)C1CCCO1 (centres unmarked) — lower, -66.5%
- O=C(Nc1cccc(-c2nnc(-c3ccccc3)o2)c1)C1CC1 — lower, -19.3%
- O=C(Nc1ccc(-c2nnc(-c3ccccc3)o2)cc1)C1CCCO1 (centres unmarked) — lower, -13.3%
- C=CCn1c(=NC(=O)C2CCCCC2)sc2cc(NC(C)=O)ccc21 — lower, -2.15%
- Oc1ccccc1N1CCN(CC(O)COCc2ccccc2Cl)CC1 (centres unmarked) — lower, -42%
- OC(COCc1cccs1)CN1CCN(c2ccccn2)CC1 (centres unmarked) — lower, -52.5%
- CCOC(=O)C1CCN(CC(O)COCc2cccs2)CC1 (centres unmarked) — lower, -38%
- Cc1cccc(N2CCN(CC(O)COCc3cccs3)CC2)c1C (centres unmarked) — lower, -70.8%
- CCOc1ccccc1N1CCN(CC(O)COCc2cccs2)CC1 (centres unmarked) — lower, -32.1%
- OC(COCc1cccs1)CN1CCN(c2ccccc2Cl)CC1 (centres unmarked) — lower, -71%
- COc1ccccc1N1CCN(CC(O)COCc2cccs2)CC1.Cl (centres unmarked) — lower, -19.8%
- O=S(=O)(c1ccc(F)cc1)N1CCN(CC(O)COCc2cccs2)CC1 (centres unmarked) — lower, -18.5%
- CCOC(=O)c1cccc(COC(=O)c2cccc(-c3nnc(-c4ccccc4)o3)c2)c1 — lower, -2.94%
- COc1ccc(C(=O)c2ccsc2N)cc1 — lower, 3.5%
- Cc1ccc(OP(=O)(O)Oc2ccc(C)cc2)cc1 — lower, 2.09%
- CCOC(=O)c1cnc2ccc(OCC)cc2c1NCc1ccccc1OC — higher, 4.45%
- CCOC(=O)c1nc(NCc2cccnc2)c2ccccc2n1 — lower, -15.3%
- CCOC(=O)c1cnc2ccc(OCC)cc2c1NCc1cccnc1.Cl — lower, -77.4%
- CCOC(=O)c1cnc2ccc(OCC)cc2c1NCc1ccccc1 — lower, -40.3%
- CCOC(=O)c1cnc2ccc(OCC)cc2c1N(C)Cc1ccccc1 — lower, -11.9%
- CCOC(=O)c1cnc2ccc(OC)cc2c1NCc1ccccc1 — lower, -65.8%
- O=C(CNC(=O)c1ccc(-c2ccccc2)cc1)Nc1ccc(S(=O)(=O)Nc2ncccn2)cc1 — lower, 4.04%
- Cc1cc(NCc2ccccn2)ccc1Br — lower, -16.5%
- Clc1ccc(Cn2cccc2C2=NCCO2)cc1 — higher, 4.69%
- CC(C)CNc1nc(Oc2ccc(=O)[nH]n2)nc(N(C)C)n1 — higher, 8.46%
- COC(=O)CC(NC(=S)NC(=O)c1ccccc1)c1ccc(Br)cc1 (centres unmarked) — higher, 6.8%
- COCCNC(=O)c1cn(C)c2ccc(S(=O)(=O)N3CCCCC3)cc2c1=O — higher, 11.1%
- C=CCn1cc(C(=O)NCCCOC)c(=O)c2cc(S(=O)(=O)N3CCC(C)CC3)ccc21 — lower, -32.9%
- CCN(CC)CCNC(=O)c1cn(CC)c2ccc(S(=O)(=O)N3CCOCC3)cc2c1=O — higher, 14.6%
- C=CCn1cc(C(=O)OC)c(=O)c2cc(S(=O)(=O)N3CCC(C)CC3)ccc21 — lower, -39%
- C=CCn1cc(C(=O)NCc2ccc(Cl)cc2)c(=O)c2cc(S(=O)(=O)N(CC)CC)ccc21 — lower, -22.5%
- C=CCn1cc(C(=O)OC)c(=O)c2cc(S(=O)(=O)N3CCCCCC3)ccc21 — lower, -0.223%
- C=CCn1cc(C(=O)NCCOC)c(=O)c2cc(S(=O)(=O)N3CCCCCC3)ccc21 — lower, -65.8%
- C=CCn1cc(C(=O)NCCN(CC)CC)c(=O)c2cc(S(=O)(=O)N3CCCCCC3)ccc21 — lower, -71.6%
- C=CCn1cc(C(=O)NCCCN(CC)CC)c(=O)c2cc(S(=O)(=O)N3CCC(C)CC3)ccc21 — lower, -53.7%
- C=CCn1cc(C(=O)NCc2ccco2)c(=O)c2cc(S(=O)(=O)N3CCCCCC3)ccc21 — lower, -36.4%
- C=CCn1cc(C(=O)NCCOC)c(=O)c2cc(S(=O)(=O)N(CC)CC)ccc21 — lower, -13.9%
- C=CCn1cc(C(=O)NCc2cccnc2)c(=O)c2cc(S(=O)(=O)N(CC)CC)ccc21 — lower, -74.4%
- CC(C)COc1ccc(C(=O)Nc2ccc(N3CCOCC3)cc2N2CCOCC2)cc1 — lower, 1.07%
